Test results published in ChEMBL document CHEMBL4296182, “CO-ADD screening of NIH NCI Diversity Set V”.
For part of these data: Results with a measured potency or affinity are listed apart.

What was measured:
Staphylococcus aureus = test: Antibacterial activity against Staphylococcus aureus MRSA ATCC 43300 (CO-ADD:GP_020); MIC in CAMBH media using NBS plates, by Resazurin F(560/590); assay type: functional; conditions: Concentration 20 uM, ASSAY_TEST Inhibition of Bacterial Growth, detection method Resazurin, Fluorescence (ex560/em590), MEDIA CAMHB, plate type 384well, CORNING #3640, time 18 hr
Acinetobacter baumannii = test: Antibacterial activity against Acinetobacter baumannii ATCC 19606 (CO-ADD:GN_034); MIC in CAMBH media using NBS plates, by Resazurin F(560/590); assay type: functional; conditions: Concentration 20 uM, ASSAY_TEST Inhibition of Bacterial Growth, detection method Resazurin, Fluorescence (ex560/em590), MEDIA CAMHB, plate type 384well, CORNING #3640, time 18 hr
Escherichia coli = test: Antibacterial activity against Escherichia coli ATCC 25922 (CO-ADD:GN_001); MIC in CAMBH media using NBS plates, by Resazurin F(560/590); assay type: functional; conditions: Concentration 20 uM, ASSAY_TEST Inhibition of Bacterial Growth, detection method Resazurin, Fluorescence (ex560/em590), MEDIA CAMHB, plate type 384well, CORNING #3640, time 18 hr
Klebsiella pneumoniae = conditions: Concentration 20 uM; ASSAY_TEST Inhibition of Bacterial Growth; detection method Absorption (OD600); MEDIA CAMHB; plate type 384well; NBS; CORNING #3640; time 18 hr
Candida albicans = conditions: 20 µM
Cryptococcus neoformans = conditions: Concentration 20 uM; ASSAY_TEST Inhibition of Fungal Growth; detection method Resazurin; Absorption (OD600-OD570); plate type 384well; NBS; CORNING #3640

SMILES	Inhibition (Staphylococcus aureus) [%]	Inhibition (Acinetobacter baumannii) [%]	Inhibition (Escherichia coli) [%]	Inhibition (Klebsiella pneumoniae) [%]	Inhibition (Candida albicans) [%]	Inhibition (Cryptococcus neoformans) [%]
O=C1CCCc2cc3c(cc21)CC1(C3)Cc2cc3c(cc2C1)C(=O)CCC3	15.97	-9.78	9.88	10.84	3.32	-3.34
O=c1[nH]c(=O)n2ncnc2[nH]1	16.94	-11.21	5.82	7.37	-1.3	-10.02
NC1=NC(Nc2ccccc2)=NC(c2ccccc2)N1 (configuration not stated)	10.62	4	5.99	5.54	6.21	-14.92
CCN(CC)CCNC(=O)c1ccc(NCN2C(=O)NC(c3ccccc3)(c3ccccc3)C2=O)cc1	12.78	-11.12	11.42	8.03	1.74	-3.88
CC12C(=O)N(c3nccs3)C(=O)C1(C)C1CCC2O1 (configuration not stated)	6.57	6.5	7.81	14.08	2.65	-13.24
CC(=O)c1c(O)c(C)c(O)c2c1OC1=CC(=O)/C(=C(/C)N)C(=O)C12C (configuration not stated)	-3.02	6.34	8.14	14.26	6.96	-10.35
C(=C\CSc1ccccn1)/CSc1ccccn1	10.81	-13.92	9.4	8.71	2.49	-12.06
CCC(C)Nc1nc2c(c(=O)n(C)c(=O)n2C)n1C (configuration not stated)	12.63	12.04	-1.91	12.65	3.5	-7.05
COC1=CC(C)C2CC3OC(O)CC4C(C)=C(OC)C(=O)C(C2(C)C1=O)C34C (configuration not stated)	7.24	8.28	-3.89	9.99	3.92	7.39
CC1(C)N=C(N)N=C(N)N1c1ccc(OCCCOc2ccccc2)c(Cl)c1.CCS(=O)(=O)O	10.6	-13.57	15.29	12.4	-0.44	-3.49
OCc1ncccc1O	-1.04	-10.34	-5.68	25.51	3.22	0.67
O=C1c2ccccc2C(=O)c2c1cccc2-n1nnc2ccccc21	8.87	-5.95	13.14	0.02	0.12	-17.13
Cc1ccc(Nc2nc(Cl)nc3ncn(C)c23)c(C)c1	8	11.23	-0.86	14.74	2.26	-7.52
CCn1c(=O)n(C)c2c(=O)n(C)c(=O)n(C)c21	-2	-10.53	11.39	6.07	-0.98	-11.25
NC(=O)c1ccccc1OCC(=O)Nc1ccc(Cl)c(Cl)c1	5.21	-16.17	19.19	9.46	4.37	-18.28
OCc1ncc(-c2ccccc2)s1	-7.34	-9.91	3.7	5.05	2.13	-4.82
CC1OC1c1ccc(-c2ccc(C3OC3C)cc2)cc1 (configuration not stated)	3.27	-0.69	9.33	23.63	7.55	-6.65
CCOC(=O)c1c(C)nc(C)c(C(=O)OCC)c1-c1cccnc1	-3.54	13	-4.27	5.06	0.35	-2.16
Clc1ccc(-c2nc(-c3cc4cc(Cl)ccc4o3)cs2)cc1	-3.66	8.53	11.7	9.81	1.45	-4.29

SMILES	Inhibition (Staphylococcus aureus) [%]	Inhibition (Acinetobacter baumannii) [%]	Inhibition (Escherichia coli) [%]	Inhibition (Klebsiella pneumoniae) [%]	Inhibition (Candida albicans) [%]	Inhibition (Cryptococcus neoformans) [%]
CCC(C)Oc1nc2c(c(=O)n(C)c(=O)n2C)n1C (configuration not stated)	-1.77	-5.34	12.06	2.01	1.02	-11.56
COc1cc(C(=O)c2cocc2C(=O)c2ccc3c(c2)OCO3)cc(OC)c1OC	27.15	-6.33	12.62	6.01	3.29	14.1
O=[N+]([O-])c1ccccc1/C=C/C=N/N=C/c1ccccc1O	0.05	-15.14	9.06	2.2	2.43	3.86
N=C(N)NC(=S)Nc1ccc(Cl)cc1	29.08	3.91	19.57	9.15	20	-7.26
Cc1c(O)cnc2nn(-c3ccccc3)c(=N)n12	11.23	10.25	2.75	9.94	3.98	-5.13
CC1=NC2=CC=CC3=NC(C(Cl)(Cl)Cl)=NC(=N1)N23	-3.19	10.22	9.49	11.94	1.15	-10.05
CC(=O)Nc1ccc(OC(=O)Oc2ccc(NC(C)=O)cc2)cc1	37.09	-4.35	7.78	22.87	5.36	-3.28
O=C(Nc1cccc(-c2ccccc2)c1)N1CCN(C(=O)Nc2cccc(-c3ccccc3)c2)CC1	26.71	-7.47	7.55	6.58	-1.22	-2.57
Oc1nc(S)ncc1Oc1ccc(Cl)cc1Cl	8.02	11.12	2.19	10.84	6.27	-6.95
Nc1ccc(C(=O)Oc2ccc([N+](=O)[O-])cc2)cc1	12.07	4.99	4.45	11.91	3.13	-14.05
O=c1cc(-c2cccnc2)oc2c1ccc1ccccc12	20.75	-10.07	18.5	-1.55	29.4	-11.93
COc1ccc2nc3cc(Cl)ccc3c(Nc3cc(C(C)C)c(O)cc3C)c2c1	18.28	-16.67	18.01	9.53	-0.84	-12.42
O=C(Nc1ccc(Br)c2ccccc12)c1ccc2ccccc2c1O	0.57	-4.06	-4.98	22.07	4.96	1.39
c1ccc2c(c1)Nc1cc3ccccc3cc1S2	1.39	-1.02	3.79	5.14	-0.01	-3.36
Cn1nc(N)c2ncc(C(Cl)(Cl)Cl)nc21	-7.62	-8.78	5.5	9.07	10.5	-10.84
Nc1ccccc1-n1nc2ccc3ccccc3c2n1	-2.24	-24.16	7.22	6.99	3.16	-10.55
Cn1c(=O)c2c(nc(N3CCCCC3)n2C)n(C)c1=O	9.93	4.85	2.17	8.3	4.05	-7.82
Clc1ccc(-c2[nH]nc3c2Cc2ccccc2-3)cc1Cl	-2.87	13.22	-5.11	8.31	5.84	2.71
